Assay results as given in PubChem BioAssay (NCATS).
Unmarked numbers belong to inactive results. Inconclusive results are not listed. A call without a number means that no potency is given here. Calls of active or inactive are those of the source. Unless noted, the call rests on the fitted dose curve; in most records, active means well fitted curve in the direction sought with a large enough effect; inconclusive means small, poorly fitted or top-dose-only effect, or another doubt; inactive means no such curve, though single readings can be large; an effect the other way counts as inactive or inconclusive.

How the values were obtained:
[1] = Cell Viability - Renal Proximal Tubule (AID 545); further: nearly all actives have a fitted effect of over 40% in size
Outline: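 In this qHTS format, normal rat kidney-derived proximal tubule cells in complete culture medium receive compound titrations, then sit 40 hours at 37 °C before luciferase-based ATP quantitation; potency is reported as AC50 from concentration-response curves.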

[2] = Cellular Toxicity (caspase-3) HepG2 (AID 654);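 further: cells exposed to compound for 16 hours before reading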
Outline: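 Luminescent Caspase-Glo 3/7 readout after 16 hr compound exposure of human hepatocellular carcinoma HepG2 cells at 37 °C; qHTS concentration-response, normalized DMSO = 0%, 100 uM tamoxifen = 100%; AC50 by standard Hill equation.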

[3] = Cellular Toxicity (caspase-3) NIH 3T3 (AID 666)
Outline: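 NIH 3T3, 1000 cells/well, 5 hr settle then 16 hr compound at 37°C; Caspase-Glo 3/7, 20 min RT, luminescence. DMSO = basal, 100 uM tamoxifen = 100%. Hill-equation AC50, qHTS.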

[4] = Cellular Toxicity (caspase-3) Renal Proximal Tubule (AID 667);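 further: cells exposed to compound for 16 hours at 37 °C before detection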
Outline: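 Caspase-Glo 3/7 read-out, rat primary kidney proximal tubule cells. Compound exposure 16 h, 37 °C; detection after 1 h at RT. Activity scaled to DMSO and 10 uM staurosporine.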

[5] = Cell Viability - LYMP2-009 (AID 968); further: nearly all actives have a fitted effect of over 55% in size
[6] = Cell Viability - LYMP2-011 (AID 969);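 further: cells exposed to compound for 24 hours; nearly all actives have a fitted effect of over 60% in size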
Outline: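 Luminescent ATP read-out (CellTiter-Glo, 30 min RT) after 24 hr compound exposure at 37 C in human lymphoblastoid cells, 2500 cells/well. Decreasing ATP indicates cytotoxicity; AC50 from standard Hill fit.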

[7] = Cell Viability - LYMP2-002 (AID 977)
Outline: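 Human lymphoblastoid cells, 2500/well, complete medium; 5 h 37 C settle; compound 24 h 37 C; CellTiter-Glo, 30 min RT; luminescence. Decrease in ATP = cytotoxicity; AC50 via Hill equation.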

[8] = Cell Viability - LYMP2-026 (AID 989); further: nearly all actives have a fitted effect of over 50% in size
Outline: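 qHTS cytotoxicity: 2500 cells/well, 5 hr 37 C, compound 24 hr 37 C, CellTiter-Glo 30 min RT, luminescence. Tetraoctylammonium bromide positive control. AC50 via standard Hill fit.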

[9] = Cell Viability - LYMP1-002 - Assay at 24 hr (AID 993)
Outline: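 CellTiter-Glo luminescence (intracellular ATP) after 24 h compound exposure, 37 C, in LYMP1-002 human lymphoblastoid cells; decreased ATP taken as cytotoxicity. AC50 from standard Hill fit of concentration-response curves.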

[10] = molecular target: Peroxisome proliferator-activated receptor gamma (Homo sapiens) (UniProt P37231); assay: qHTS assay for small molecule agonists of peroxisome proliferator-activated receptor gamma signaling (AID 588536; active means well fitted curve in the direction sought with a large enough effect in the signal ratio, with a control signal flat, not every such curve was filed as active; the % refers to the signal ratio)
Peroxisome proliferator-activated receptor gamma (Homo sapiens), sequence (P37231 whole entry, looked up): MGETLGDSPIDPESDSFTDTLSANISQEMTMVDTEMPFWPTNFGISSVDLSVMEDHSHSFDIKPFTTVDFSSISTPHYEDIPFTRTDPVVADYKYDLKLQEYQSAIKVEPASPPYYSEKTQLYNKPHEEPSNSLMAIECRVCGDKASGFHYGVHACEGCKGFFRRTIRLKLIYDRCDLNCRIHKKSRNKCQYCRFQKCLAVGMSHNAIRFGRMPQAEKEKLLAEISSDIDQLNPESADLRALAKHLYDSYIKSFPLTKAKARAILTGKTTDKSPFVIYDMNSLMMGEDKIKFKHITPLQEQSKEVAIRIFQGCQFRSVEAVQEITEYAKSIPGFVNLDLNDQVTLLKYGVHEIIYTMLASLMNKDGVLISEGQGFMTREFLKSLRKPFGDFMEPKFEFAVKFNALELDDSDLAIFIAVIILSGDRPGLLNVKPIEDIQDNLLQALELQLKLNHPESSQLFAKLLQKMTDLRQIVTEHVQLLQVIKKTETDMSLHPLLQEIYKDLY
Outline: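 Compound treatment: 16 h, 37 C, HEK293 GeneBLAzer cells. Detection: CCF4, 2 h RT. Values: Hill-fit EC50, efficacy as % of 2 uM rosiglitazone.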

[11] = molecular target: Vitamin D3 receptor (Homo sapiens) (UniProt P11473); assay: qHTS assay for small molecule agonists of vitamin D receptor signaling (AID 588543; calls by dose curve)
Vitamin D3 receptor (Homo sapiens), sequence (P11473 whole entry, looked up): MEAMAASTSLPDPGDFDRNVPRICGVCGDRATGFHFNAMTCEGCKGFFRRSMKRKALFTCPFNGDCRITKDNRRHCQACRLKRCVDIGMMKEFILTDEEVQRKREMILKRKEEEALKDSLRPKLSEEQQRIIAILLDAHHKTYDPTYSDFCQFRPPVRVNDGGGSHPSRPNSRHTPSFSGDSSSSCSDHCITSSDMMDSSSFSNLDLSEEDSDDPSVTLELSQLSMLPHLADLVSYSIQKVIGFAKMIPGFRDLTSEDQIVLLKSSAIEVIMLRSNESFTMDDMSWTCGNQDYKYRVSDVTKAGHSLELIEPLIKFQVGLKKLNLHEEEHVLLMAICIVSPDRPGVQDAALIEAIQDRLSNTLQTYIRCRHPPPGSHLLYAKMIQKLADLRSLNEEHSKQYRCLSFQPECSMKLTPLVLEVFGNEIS
Outline: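 Measured: β-lactamase reporter activity (CCF4, 405 nm excitation, 460/530 nm emission) in HEK293T VDR-UAS-bla cells after 16 h compound exposure at 37 °C. Normalization against 50 nM 1α,25-dihydroxyvitamin D3 and DMSO; Hill-fit EC50.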

[12] = qHTS assay for small molecule disruptors of the mitochondrial membrane potential - 5 hr assay (AID 651755; calls by dose curve; further: nearly all actives have a fitted effect of over 40% in size; further: potency means the concentration at half of the fitted maximal effect)
Outline: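 Read-out: ratiometric Mito-MPS fluorescence, green monomer (ex 490/em 535) vs red mitochondrial aggregate (ex 540/em 590). HepG2 cells treated 5 hr at 37C before 30 min dye loading.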

[13] = Cell Viability - HUV-EC-C (AID 542); further: nearly all actives have a fitted effect of over 35% in size
Outline: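 Luminescent ATP read-out (CellTiter-Glo, 20 min room temperature) after 40 hr compound treatment of HUV-EC-C cells at 37 °C. Concentration-response data fitted with the standard Hill equation to give AC50; tamoxifen and doxorubicin served as positive controls.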

[14] = Cellular Toxicity (caspase-3) Jurkat (AID 655); settings: Jurkat caspase-3 activation, luminescence; caspase-3 activation: at 92.2 µM (top of the series), DMSO = 0%, tamoxifen = 100%;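 further: cells exposed to compound for 16 h at 37 °C before reading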
Outline: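 qHTS in human Jurkat T-cell leukemia line: 16 hr compound treatment at 37 °C, caspase-3/7 activity measured by Caspase-Glo luminescence. AC50 derived from Hill equation.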

[15] = MultiTox-Fluor Cytotoxicity Assay - LYMP1-001 - Dead Cells (AID 946)
Outline: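 AC50 from Hill fit of concentration-response; data normalized to DMSO (basal) and 15 uM tetraoctylammonium bromide (100%). LYMP1-001 lymphoblastoid cells, 2500/well, 16 hr compound at 37 C; dead-cell protease fluorescence, Ex/Em 485/520.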

[16] = MultiTox-Fluor Cytotoxicity Assay - LYMP1-001 - Live Cells (AID 947)
[17] = MultiTox-Fluor Cytotoxicity Assay - LYMP1-002 - Live Cells (AID 955);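 further: cells exposed to compound for 16 hours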
Outline: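 LYMP1-002 lymphoblastoid cells; 2500 cells/well; 16 hr compound exposure, 37 C; MultiTox-Fluor reagent 60 min RT; live-cell fluorescence Ex/Em=405/510; qHTS concentration-response, Hill-equation AC50; tetraoctylammonium bromide positive control.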

[18] = Cell Viability - LYMP2-019 (AID 973); further: nearly all actives have a fitted effect of over 55% in size
Outline: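 qHTS, 1536-well; 2500 cells/well; 5 hr pre-incubation, 24 hr compound exposure, 37 C; CellTiter-Glo added, 30 min RT; luminescence read; AC50 via standard Hill equation.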

[19] = molecular target: Mitogen-activated protein kinase 10 (Mus musculus) (UniProt Q61831); assay: JNK3 AlphaScreen Assay (AID 530; active means well fitted curve in either direction with a large enough effect, not every such curve was filed as active;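 further: kinase came from lysate of stimulated human HepG2 cells; signal reports phosphorylation of biotinylated GST-cJun 1-79 at Ser73 with 10 µM ATP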)
Outline: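 HepG2 lysate (IL-1b/TNFa pre-activated) + biotin-GST-cJun 1-79 + anti-pSer73 cJun; cpd titration, 15 min RT; ATP 10 uM start; Tris pH 7.6, MgCl2, DTT, vanadate; beads in EDTA buffer; AlphaScreen.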

[20] = Cell Viability - LYMP2-023 (AID 975);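 further: cellular ATP measured by luciferase luminescence as viability proxy; cells exposed to compound for 24 hours at 37 °C; nearly all actives have a fitted effect of over 55% in size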
Outline: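 CellTiter-Glo luminescence after 30 min at room temperature; decrease in intracellular ATP reflects toxicity. Cells: human lymphoblastoid line, 2500/well, 24 hr compound exposure at 37 C. AC50 fitted to standard Hill equation from concentration-response.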

Row | SMILES | outcome [1] | outcome [2] | Potency [3] | outcome [4] | Potency [5] | Potency [6] | Potency [7] | Potency [8] | Potency [9] | outcome [10] | outcome [11] | Potency [12] | Potency [13] | caspase-3 activation [14] [%] | outcome [15] | outcome [16] | outcome [17] | Potency [18] | Potency [19] | Potency [20]
1 | CC(C)(OOC(C)(C)c1ccccc1)c1ccccc1 | inactive | inactive | inactive | inactive | inactive | inactive | inactive | inactive | inactive | inactive | inactive | inactive | – | – | – | – | – | – | – | –
2 | O=[N+]([O-])CCO | inactive | inactive | inactive | inactive | inactive | inactive | inactive | inactive | inactive | inactive | – | – | inactive | -0.445 | inactive | inactive | inactive | inactive | – | –
3 | Nc1ccc(Cl)c(Cl)c1 | – | inactive | inactive | – | inactive | inactive | inactive | inactive | inactive | inactive | inactive | inactive | inactive | 0.952 | inactive | – | inactive | – | inactive | inactive
4 | c1ccc(N=NNc2ccccc2)cc1 | – | inactive | – | inactive | inactive | – | – | inactive | – | inactive | inactive | – | inactive | 6.34 | inactive | inactive | – | – | – | inactive
5 | CCBr | inactive | inactive | inactive | inactive | inactive | inactive | inactive | inactive | – | – | inactive | inactive | inactive | -0.439 | inactive | – | inactive | – | inactive | inactive
6 | CC(C)CON=O | inactive | inactive | inactive | inactive | inactive | inactive | inactive | inactive | inactive | inactive | inactive | inactive | inactive | -1.62 | inactive | inactive | inactive | inactive | inactive | inactive
7 | CCCCC(=O)Cl | inactive | inactive | – | inactive | inactive | inactive | inactive | inactive | inactive | – | inactive | inactive | inactive | – | inactive | inactive | – | inactive | inactive | inactive
8 | O=C(O)CCl | – | inactive | inactive | inactive | inactive | – | – | inactive | inactive | inactive | inactive | inactive | – | -0.292 | inactive | inactive | inactive | inactive | inactive | inactive
9 | N#CCBr | inactive | inactive | inactive | inactive | inactive | inactive | inactive | inactive | inactive | – | – | inactive | – | 0.425 | – | inactive | inactive | inactive | inactive | inactive
10 | OCCOCCO | inactive | inactive | inactive | inactive | inactive | inactive | inactive | inactive | inactive | inactive | inactive | inactive | inactive | -0.825 | – | inactive | inactive | inactive | inactive | –
11 | O=S(=O)(Cl)c1ccccc1 | inactive | – | inactive | inactive | – | inactive | inactive | inactive | inactive | inactive | inactive | inactive | inactive | 0.656 | inactive | inactive | inactive | inactive | inactive | inactive
12 | c1ccc(P(c2ccccc2)c2ccccc2)cc1 | inactive | inactive | – | inactive | inactive | inactive | inactive | inactive | inactive | inactive | inactive | inactive | inactive | 0.655 | inactive | inactive | inactive | – | – | inactive
13 | ClCc1ccccn1 | inactive | inactive | inactive | inactive | – | inactive | – | inactive | inactive | inactive | inactive | inactive | inactive | 1.38 | inactive | inactive | inactive | inactive | – | inactive
14 | COc1ccc(C=O)cc1 | inactive | – | inactive | inactive | – | inactive | – | – | – | inactive | inactive | – | inactive | -0.692 | inactive | inactive | inactive | inactive | inactive | inactive
15 | Cc1ccc(N)cc1N | inactive | inactive | inactive | inactive | – | inactive | inactive | – | inactive | inactive | inactive | 29.8 µM (active) | – | -0.424 | inactive | inactive | inactive | inactive | inactive | inactive
16 | [O-][Cl+]O | inactive | – | inactive | inactive | inactive | inactive | inactive | – | inactive | inactive | inactive | inactive | – | 0.134 | inactive | inactive | inactive | inactive | inactive | inactive
17 | O=C(Cc1ccccc1)OCc1ccccc1 | inactive | inactive | inactive | inactive | inactive | inactive | inactive | – | inactive | inactive | inactive | inactive | inactive | 3.55 | inactive | inactive | inactive | inactive | – | inactive
18 | O=[N+]([O-])c1ccccc1-c1ccccc1 | inactive | inactive | inactive | inactive | inactive | inactive | inactive | inactive | inactive | inactive | – | inactive | inactive | 0.923 | inactive | inactive | inactive | inactive | inactive | inactive
